VP16 counter = Gal4-VP16 reporter inhibition counter-screen | Drosophila S2 Gal4-VP16 UAS-luciferase, luminescence, 20 h | Potency, µM (top dose mostly 53.6 µM), for inactives: at the top dose activity, negative = inhibition, most hits filed as inhibitors | 310,000 compounds, 3.5% hits;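 note: Gal4-VP16 expression switched on by copper sulfate through the metallothionein promoter; potency is the fitted concentration of half-maximal effect; nearly all actives have a fitted effect of over 50% in size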
ELG1 repair inh = ELG1-dependent DNA repair inhibition. Potency, µM (top dose mostly 46.1 µM), inactives show top-dose activity change, negative = inhibition, actives largely listed as inhibitors. 330,000 compounds, 2.3% hits. HEK293T ELG1-luciferase reporter, luminescence, 16 h; DNA damage induced by 5-fluorouridine; note: potency is the fitted concentration of half-maximal effect; nearly all actives have a fitted effect of over 55% in size
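HEK293T cells expressing luciferase-tagged ELG1 (2,000/well) received 5-Fluorouridine plus compound or DMSO for 16 hr at 37 °C. Luciferase was read by ONE-Glo luminescence after 30 min at room temperature.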
RORgamma inh = blocks mouse ROR gamma transcriptional activity; P51450; 310,000 compounds, 5.4% hits; Drosophila S2 Gal4-RORgamma UAS-luciferase reporter, 20 h; Potency, µM (doses to about 53.6 µM), without a hit: at the top dose activity change, negative = inhibition, actives largely listed as inhibitors; note: potency is the fitted concentration of half-maximal effect; nearly all actives have a fitted effect of over 60% in size
Target sequence (P51450 whole entry, looked up, the tested form may be a part): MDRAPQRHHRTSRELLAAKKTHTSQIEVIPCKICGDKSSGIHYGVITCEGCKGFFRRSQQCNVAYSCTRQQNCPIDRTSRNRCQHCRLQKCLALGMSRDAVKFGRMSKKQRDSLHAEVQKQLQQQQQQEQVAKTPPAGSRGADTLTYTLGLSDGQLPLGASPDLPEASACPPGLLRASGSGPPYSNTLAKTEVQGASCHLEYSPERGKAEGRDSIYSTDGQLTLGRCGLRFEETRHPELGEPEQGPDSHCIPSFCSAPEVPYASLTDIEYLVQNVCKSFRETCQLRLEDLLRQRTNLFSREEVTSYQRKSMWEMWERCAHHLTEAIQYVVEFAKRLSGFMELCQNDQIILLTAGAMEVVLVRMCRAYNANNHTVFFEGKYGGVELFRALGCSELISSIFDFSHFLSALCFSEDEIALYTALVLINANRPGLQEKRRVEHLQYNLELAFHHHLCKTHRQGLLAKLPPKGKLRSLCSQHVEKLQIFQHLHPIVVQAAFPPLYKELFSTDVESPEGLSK
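Stable Schneider cell line, Gal4 DNA-binding domain fused to ROR gamma, UAS-luciferase. Cmpd 1 hr RT → CuSO4 700 uM final → 20 hr RT → luciferase reagent 10 min → luminescence.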
DT40 TDP1 CPT = DT40-hTDP1 cell growth loss with CPT; chicken DT40 Tdp1-/-;hTDP1 cells + 20 nM CPT, ATP luminescence, 48 h; Potency, µM (highest dose often 46.2 µM), for inactives: at the top dose activity change, negative = growth inhibition, most hits filed as inhibitors; 420,000 compounds, 12% hits; note: potency is the fitted concentration of half-maximal effect; nearly all actives have a fitted effect of over 55% in size
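Chicken DT40 Tdp1-/- cells stably complemented with human TDP1 were seeded at 400 cells/well in medium containing 20 nM camptothecin, exposed to pin-transferred compounds, and grown at 37 °C for at least 48 hr. Viability was read as ATP luminescence.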
IL1B secr inh = inflammasome signaling inhibition, IL-1 beta readout; 360,000 compounds, 4.7% hits; activity change, % at 57.5 µM; THP-1 LPS/ATP IL-1B secretion, AlphaLISA, 16 h; active compounds read low; AID 743279; in the data active = activity change below about -50%; inconclusive = mostly about -30% to -49%
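Secreted IL-1B measured by AlphaLISA bead assay after 16 h compound exposure of THP-1 cells; compounds (final up to 57.5 uM) added 1 h before LPS (250 ng/mL) and ATP (1.25 mM) stimulation; lower signal means less secretion.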
TDP1 cell noCPT = qHTS for Inhibitors of human tyrosyl-DNA phosphodiesterase 1 (TDP1): qHTS in cells in absence of CPT; DT40 Tdp1-/- hTDP1 cells, no CPT, ATP luminescence, 48 h; Potency, µM (highest dose often 46.2 µM), for the others: top-dose activity change, negative = growth inhibition, usual class: inhibitors; 420,000 compounds, 15% hits; note: potency is the fitted concentration of half-maximal effect; nearly all actives have a fitted effect of over 55% in size
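DT40 Tdp1-/-;hTDP1 cells, no CPT (DMSO vehicle only), 400 cells/well; compounds pin-transferred; ≥48 hr, 37 °C; CellTiter-Glo 30 min RT dark, luminescence read.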
Starred values were filed as active, the others as inactive. Compounds with a hit are over-represented: about 21% of the library has one in this group of screens. Unless noted, calls come from the whole dose curve; as a rule, active = well fitted curve in the direction sought with a large enough effect; inconclusive = small, poorly fitted or top-dose-only effect, or another doubt; inactive = no such curve, though single readings can be large; an effect the other way counts as inactive or inconclusive. % is set by controls: 0 for no effect and ±100 for the full control effect.

For Cc1nn(Cc2ccccc2)c(C)c1/C=N/NC(=O)CNc1cccc(C(F)(F)F)c1 the results were VP16 counter inconclusive, ELG1 repair inh inconclusive, RORgamma inh inconclusive, DT40 TDP1 CPT -73%, IL1B secr inh -23 and TDP1 cell noCPT inconclusive.
Screening CCOc1ccc(C(=O)Nc2ccc(C(=O)OCc3cc(=O)n4nc(CC)sc4n3)cc2)cc1 returned DT40 TDP1 CPT -11% and TDP1 cell noCPT inconclusive.
For O=C1NC[C@@H](CCCCN2C[C@H](Cc3ccc(O)cc3)N(Cc3ccccc3)C(=O)C2=O)N(CC2CCCCC2)C1=O the results were DT40 TDP1 CPT -16%, IL1B secr inh 32 and TDP1 cell noCPT -13%.
`CCOC(=O)c1c(NC(=O)COC(=O)c2cccc([N+](=O)[O-])c2)sc(C(=O)N(C)C)c1C` gave DT40 TDP1 CPT -4%, IL1B secr inh -4 and TDP1 cell noCPT -1%.
O=C(c1cccc(S(=O)(=O)NCc2ccccc2)c1)N1CCN(c2ccccc2Cl)CC1 was read as DT40 TDP1 CPT 15µM*, IL1B secr inh -18 and TDP1 cell noCPT inconclusive.
CCN(CC)CCCn1c2c(c(SCC(=O)Nc3cc(C)cc(C)c3)nc1=O)CCC2 was read as DT40 TDP1 CPT -22%, IL1B secr inh -57* and TDP1 cell noCPT inconclusive.
Screening COC(=O)c1ccc(Cl)cc1NC(=O)Nc1nnc(N2CCCC2)s1 returned DT40 TDP1 CPT 2% and TDP1 cell noCPT -13%.
Screening COc1ccc(-c2nc(NCCN(C)C)nc3ccsc23)c(C)c1 returned DT40 TDP1 CPT inconclusive, IL1B secr inh -53* and TDP1 cell noCPT inconclusive.
Screening CC(C)(C)OC(=O)NCCCCCNC(=O)c1[nH]cnc1C(=O)N[C@@H](Cc1ccccc1)C(=O)OCc1ccccc1 returned VP16 counter inconclusive, ELG1 repair inh 1%, RORgamma inh inconclusive, DT40 TDP1 CPT inconclusive, IL1B secr inh inconclusive and TDP1 cell noCPT inconclusive.
For COc1ccc(S(=O)(=O)N2CCOCC2)cc1C(=O)NCC(c1ccccc1)c1ccccc1 the results were DT40 TDP1 CPT inconclusive, IL1B secr inh -6 and TDP1 cell noCPT inconclusive.
For O=C(CSc1nc2ccccc2nc1Cc1ccc(Cl)cc1)N1CCCc2ccccc21 the results were DT40 TDP1 CPT -1% and TDP1 cell noCPT -29%.
`CNC(=O)Cn1c(=O)c2cccn2c2ccc(F)cc21` gave DT40 TDP1 CPT -3% and TDP1 cell noCPT -5%.
For CCC(C)c1ccc(OCc2ccc(C(=O)O)o2)cc1 (stereo not given) the results were VP16 counter inconclusive, ELG1 repair inh inconclusive, RORgamma inh 14µM*, DT40 TDP1 CPT 1%, IL1B secr inh 17 and TDP1 cell noCPT 8%.
Screening O=C(c1ccco1)N1CCC[C@@]2(CCN(C(c3ccccc3)c3ccccc3)C2)C1 returned VP16 counter inconclusive, RORgamma inh 12%, DT40 TDP1 CPT inconclusive and TDP1 cell noCPT inconclusive.
O=C(Cn1ncn2c(cc3ccccc32)c1=O)NCCc1cccs1 was read as VP16 counter -3%, ELG1 repair inh 20%, RORgamma inh -1%, DT40 TDP1 CPT -20%, IL1B secr inh 0 and TDP1 cell noCPT 25%.
Screening COc1cc(C2CC(=O)c3c([nH]c(C(=O)OCC4CCCCC4)c3C)C2)cc(OC)c1OC (stereo not given) returned DT40 TDP1 CPT 1.3µM* and TDP1 cell noCPT 1.6µM*.
`O=C(NCCc1ccc2c(c1)OCCO2)c1cc(F)cc(F)c1` gave VP16 counter inconclusive, ELG1 repair inh 10%, RORgamma inh inconclusive, DT40 TDP1 CPT 21µM*, IL1B secr inh 4 and TDP1 cell noCPT 16µM*.
O=C(Cc1cccc2ccccc12)Nc1ccccc1 was read as DT40 TDP1 CPT 23µM*, IL1B secr inh -7 and TDP1 cell noCPT inconclusive.
Screening CC1CN(Cc2cn(C)nc2-c2ccc(Oc3ccccc3)cc2)CCN1C (stereo not given) returned VP16 counter -20%, ELG1 repair inh 7%, RORgamma inh -2%, DT40 TDP1 CPT inconclusive, IL1B secr inh -64* and TDP1 cell noCPT inconclusive.
Screening CCN(CC)CCN(Cc1cc2cc3c(cc2[nH]c1=O)OCO3)C(=S)NCc1ccco1 returned VP16 counter -11%, ELG1 repair inh -7%, RORgamma inh -3%, DT40 TDP1 CPT inconclusive, IL1B secr inh -63* and TDP1 cell noCPT inconclusive.
`COc1ccc(-c2cc(C(=O)N3CCCC(C(F)(F)F)C3)c3ccccc3n2)cc1` (stereo not given) gave ELG1 repair inh inconclusive, DT40 TDP1 CPT inconclusive, IL1B secr inh -5 and TDP1 cell noCPT inconclusive.
For CCc1ccccc1NC(=O)c1cccc(NC(=O)/C=C/c2ccco2)c1 the results were VP16 counter 9%, ELG1 repair inh inconclusive, RORgamma inh 44%, DT40 TDP1 CPT 18µM*, IL1B secr inh -15 and TDP1 cell noCPT 21µM*.
O=c1[nH]c(SCc2ccccc2)ncc1S(=O)(=O)c1ccccc1 was read as DT40 TDP1 CPT -1% and TDP1 cell noCPT -15%.
Fc1ccc(COc2ccc(C(=S)N3CCCC3)cc2)cc1 was read as VP16 counter -30%, ELG1 repair inh inconclusive, RORgamma inh inconclusive, DT40 TDP1 CPT 0%, IL1B secr inh -28 and TDP1 cell noCPT inconclusive.
`CCCOc1ccc(C(=O)NNC(=S)NC(=O)c2ccccc2)cc1` gave VP16 counter inconclusive, ELG1 repair inh -17%, RORgamma inh 10µM*, DT40 TDP1 CPT inconclusive, IL1B secr inh 8 and TDP1 cell noCPT 16µM*.
`COc1ccc(NC(=O)c2ccc(NC(=O)CN3CCC(C(N)=O)CC3)cc2)cc1` gave ELG1 repair inh inconclusive, DT40 TDP1 CPT 11%, IL1B secr inh -6 and TDP1 cell noCPT -4%.
